# Hits are enriched below; roughly 4.2% of the tested compounds scored in any of these assays.
# Sfp inh = qHTS Assay for Inhibitors of Bacillus subtilis Sfp phosphopantetheinyl transferase (PPTase) | 3.5% of 310,000 active | 4'-phosphopantetheinyl transferase ffp (Bacillus subtilis), Q9F4F7 | Biochemical Sfp PPTase activity, qHTS | Potency, µM, for the others: largest response in the series, negative = inhibition, usual class: inhibitors;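 further: the enzyme is Sfp with the accession as filed and its product quenches rhodamine fluorescence; potency means the concentration at half of the fitted maximal effect; 0% = enzyme reaction without inhibitor and -100% = no enzyme wells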
#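 Buffer: 50 mM Hepes-Na pH 7.6, 10 mM MgCl2, 0.01% Nonidet P-40, 0.01% BSA. Enzyme 15 nM, pre-exposed to compound 15 min; substrates then added and fluorescence change tracked over 30 min.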
# ClpP mod = qHTS Assay for Activators of ClpP | ATP-dependent Clp protease proteolytic subunit (Bacillus subtilis (strain 168)), P80244 | purified B. subtilis ClpP, FRET peptide cleavage, 20 min | Potency, µM (doses to about 57.5 µM), for inactives: at the top dose activity change, negative = active | 1.9% of 340,000 active | AID 651965, 2013; active means well fitted falling curve with a large enough effect; inconclusive means small, poorly fitted or top-dose-only effect; inactive means no such curve, though single readings can be large or run the other way; further: potency means the concentration at half of the fitted maximal effect; the source files actives as falling curves though it sought activators and does not explain the sign; nearly all actives have a fitted effect of over 65% in size
#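 Purified B. subtilis ClpP, 10 microg/mL final in Tris/HCl pH8 with KCl, BSA, glycerol and Tween-20, cleaved an Abz/nitrotyrosine-quenched decapeptide. Fluorescence (ex 320, em 430) was read at 0 and 20 min at room temperature. Delta was normalized to 5.8 microM ADEP and DMSO/no-enzyme controls.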
# uPA surface inh = qHTS for Inhibitors of Cell Surface uPA Generation. 0.31% of 330,000 active. cell surface uPA generation assay, qHTS. Potency, µM (highest dose often 38.3 µM), inactives show at the highest dose activity change, negative = inhibition, most hits filed as inhibitors; active means well fitted inhibition curve with a large enough effect; inconclusive means small, poorly fitted or top-dose-only effect; inactive means no such curve, though single readings can be large or run the other way; tested in mouse RAW 264.7 cells; further: potency means the concentration at half of the fitted maximal effect; on the % scale 0 is the no-effect control and ±100 the full control effect; nearly all actives have a fitted effect of over 55% in size
# TCR activator = Activators of T cell receptors: qHTS campaign; primary human leukocytes, anti-CD3, IL-2 HTRF, 48 h; Potency, µM (highest dose often 9.22 µM), inactives show at the top dose activation of IL-2 secretion, most hits filed as activators; 330,000 tested, under 10 active; further: % of control where 0% means no effect
#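 Readout: HTRF IL-2, Eu-cryptate/d2 antibody pair, 320nm excitation, 665nm emission. Stimulus: a-CD3 beads, no co-stimulation. Cells: primary human leukocytes. Exposure: 48 hr with compound.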
# * hit, by the source's call; ? = inconclusive; . = no result given; [ ] = remark or other dose. Unless noted, the call rests on the fitted dose curve; in most records, active means well fitted curve in the direction sought with a large enough effect; inconclusive means small, poorly fitted or top-dose-only effect, or another doubt; inactive means no such curve, though single readings can be large; an effect the other way counts as inactive or inconclusive.
SMILES,Sfp inh,ClpP mod,uPA surface inh,TCR activator
CCCCn1c(N)c(N(CC(C)C)C(=O)COC(=O)Cc2c(C)nc3ccccc3c2C)c(=O)[nH]c1=O,7%,1%,6%,1%
O=[N+]([O-])c1ccccc1/C=N/n1c(C(F)(F)F)n[nH]c1=S,22µM*,.,2%,0%
COc1cc2c(c(OC)c1OC)-c1c(cc3c(c1OC)OCO3)CC(C)C(C)C2 (centres undefined),-11%,.,.,.
COc1cccc(CNC(=O)c2nnc(Cc3ccc(Cl)cc3)o2)c1,.,1%,.,.
C/C(=N\NC(=O)c1ccncc1)c1cc2ccccc2oc1=O,23%,2%,-1%,4%[46.1 µM]
O=C(Cc1ccccn1)c1ccc(Cl)cc1,.,2%,-10%,2%
COc1ccc2[nH]c(=O)c(-c3noc(-c4ccccc4)n3)cc2c1,?,-12%,-1%,-12%
Cc1ccc(S(=O)(=O)N2CCN(c3nc(-c4ncccn4)nc4ccccc34)CC2)cc1,.,-2%,.,.
CCc1ccc(C2CC(=O)Oc3c2c(=O)n(C)c2ccccc32)cc1 (centres undefined),.,-13%,.,.
COc1ccccc1Oc1coc2cc(O)ccc2c1=O,-15%,28µM*,-5%,-3%
Cc1ccc(NC(=O)CN(C)S(=O)(=O)c2ccc3c(c2)CCC(=O)N3)c(C)c1,.,4%,.,.
O=C(O)C1C2C=CC(C2)C1C(=O)Nc1ccc2c(c1)OCCO2 (centres undefined),0%,0%,-3%,.
COc1cccc(CNc2nc3nc(C)c(Cl)c(C)n3n2)c1,3%,32µM*,3%,0%
COc1ccccc1C1C(C#N)=C(N)Oc2cc(C)n(Cc3ccccn3)c(=O)c21 (centres undefined),50µM*,-10%,4%,-1%
Oc1c(Cl)cc(Cl)c2cccnc12,-21%,2%,?,-5%
CCOC(=O)c1cnn(-c2nc(-c3ccccc3)cs2)c1C(F)(F)F,0%,32µM*,10%,0%
COc1ccc(/C=N\Nc2ccc([N+](=O)[O-])cc2[N+](=O)[O-])c(C(=O)O)c1OC,79µM*,4%,2%,-3%
CN(c1ccccc1)S(=O)(=O)c1cccc(NC(=O)c2ccc(=O)[nH]n2)c1,.,25µM*,-1%,-3%
Cc1cccc(Cn2c(=O)n(-c3ccc(CC(=O)NCc4ccco4)cc3)c(=O)c3sccc32)c1,22µM*,-1%,?,2%
CC(Nc1ccc(-c2nc(-c3ccccn3)no2)cc1[N+](=O)[O-])c1ccccc1 (centres undefined),.,2%,.,.
CCOc1ccc(OCc2cccc(C(=O)Nc3ccc(CN4CCCCC4)cc3)c2)cc1,13µM*,-1%,-13%,-2%[46.1 µM]
O=C(O)CCSCC(=O)c1ccc2c(c1)OCCO2,45µM*,-8%,8%,-1%
CC(C)c1cc2c(c(O)c1O)[C@@]13CCCC(C)(C)C1CC2OC3=O (some centres undefined),4µM*,-3%,-17%,-8%
Cc1cccc(OCC(=O)Nc2nnc(S(=O)(=O)N3CCc4ccccc43)s2)c1,.,1%,.,.
CCOC(=O)Cc1c(C)nc2c(-c3ccccc3)c[nH]n2c1=O,-1%,16µM*,-4%,6%
SMILES,Sfp inh,ClpP mod,uPA surface inh,TCR activator
COc1cc(-c2nc(=S)[nH][nH]2)cc(OC)c1OC,50µM*,.,1%,.
CCOc1ccc(/C=C/C(=O)c2cc(Br)ccc(=O)c2O)cc1,20µM*,1%,-7%,-1%[46.1 µM]
O=C(N/N=C/c1cn(-c2cccs2)nc1-c1ccccc1)c1ccccc1Cl,5%,22µM*,-11%,2%[46.1 µM]
Cc1cc(=O)n(Cc2ccc(Cl)cc2)c2c1c(C)nn2-c1ccccc1,.,-2%,.,.
Cc1ccc(S(=O)(=O)C[C@@H]2OC[C@H](C(C)C)N2S(=O)(=O)c2ccc(C)cc2)cc1,.,-2%,.,.
COc1cccc(C(=O)Nc2ccc(NC(=O)C3C4C=CC(C4)C3C(=O)O)cc2)c1 (centres undefined),-23%,-2%,?,15%
Cc1csc2nc(COC(=O)c3ccccc3NC(=O)c3ccc(C(C)(C)C)cc3)cc(=O)n12,.,-9%,.,.
COc1cc(NC(=O)N2CCC(CN3CCCCCC3)CC2)cc(OC)c1OC,.,1%,.,.
O=C(O)CN1C(=O)/C(=C\c2cc(Br)ccc2OCc2ccc(Cl)cc2)SC1=S,-25%,0%,3%,5%
COc1cccc(O)c1CN1CCCC(C(=O)c2cccc(C(F)(F)F)c2)C1 (centres undefined),71µM*,.,4%,4%
Cc1[nH]c2ccc(C(=O)O)cc2c1C,-11%,-11%,4%,3%
COc1cccc2c1cc1c(=O)n(CC(=O)N3CCN(c4cccc(C(F)(F)F)c4)CC3)nc(C)n12,.,16µM*,.,.
O=C(NC1C2CCCC1CN(C1CC1)C2)c1ccc(Cl)cc1 (centres undefined),12%,0%,19%,3%
Nc1c(C(=O)Nc2ccc(Br)cc2)sc2nc(N3CCOCC3)c3c(c12)CCCC3,.,4%,.,.
CCOC(=O)CNC(=O)c1cc(-c2ccc3c(c2)OCCO3)oc1C,-10%,-5%,-6%,3%
COC(=O)c1ccc(CC(=O)c2c(C)cc(O)cc2O)o1,40µM*,0%,-2%,9%
NCC1O[C@@H](OC2C(N)CC(N)C(O)C2O[C@@H]2OC(CO)C(O)C2O)C(N)C(O)C1O (some centres undefined),6%,.,.,.
O=C(O)C/C=C(\NC(=O)OCc1ccccc1)C(=O)OCc1ccccc1,79µM*,0%,8%,4%
COCCNC(=S)Nc1cc(OC)c(OC)cc1C#N,79µM*,-2%,2%,2%
CC(=O)c1ccc(Nc2c([N+](=O)[O-])ccc3nonc23)cc1,2%,.,0%,1%
c1ccc(CC2CCN(c3nc4ccccc4n4nnnc34)CC2)cc1,-6%,16µM*,12%,-2%
Nc1c(Br)cc2oc(-c3ccccc3)nc2c1Br,9%,-3%,0%,3%[46.1 µM]
C=CCOc1cccn2c(N(C=O)Cc3ccc(OC)cc3)c(CC)nc12,.,0%,.,.
CCOC(=O)CC1Sc2ccccc2NC1=S (centres undefined),40µM*,.,-3%,2%
Cc1ccc(NC(=O)Cn2c(=O)n(Cc3ccco3)c(=O)c3sc4ccccc4c32)c(C)c1,.,-9%,.,.
N=C1S/C(=C\c2ccco2)C(=O)N1c1nccs1,?,0%,7.9µM*,-2%
Cc1ccccc1C(=O)Nc1cccc(C(=O)N/N=C/c2cc(Cl)cc([N+](=O)[O-])c2O)c1,15%,0%,?,0%
COc1ccc(OC)c(-c2noc(N3CCN(c4ccc(C(C)=O)cc4)CC3)n2)c1,.,-23%,.,.

# Screening data (PubChem)
